In the library only some 1.6% were active in any assay of this set; here they are far more common.
KCNQ2 pot – potentiators of rat KCNQ2 potassium channel; Potassium voltage-gated channel subfamily KQT member 2 (Rattus norvegicus), O88943; CHO-K1 KCNQ2, FluxOR thallium flux fluorescence; stronger effect = higher value; B-score at 10 µM; actives 0.54% (n = 310,000); AID 2239, 2010;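 active = fluorescence ratio B-score at least 3 SD of library B-scores, with initial fluorescence B-score within 3 of them, cut at about 5.3 in these data; same plate scores as AID 2156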;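 also: B-score of peak minus minimum over baseline fluorescence ratio after K+ and Tl+ stimulus; positive B-score means potentiation of KCNQ2 with more thallium influx and brighter signal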
KCNQ2 inh – rat KCNQ2 potassium channel inhibitors, primary screen, cell-based, CHO-K1, FluxOR thallium flux, B-score; AID 2156, 2009; actives 1.1% (n = 310,000); 20 min; stronger effect = lower value; B-score at 10 µM;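 active = fluorescence ratio B-score at most minus 3 library SDs, with starting brightness B-score within 2 library SDs, cut at about -5.5 in these data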
KCNQ2 inh conf – rat KCNQ2 potassium channel inhibitors, confirmation, cell-based, thallium flux; actives 57% (n = 1,000); KCNQ2-expressing cells, inhibition; stronger effect = lower value; activity change, negative = inhibition, % at 10 µM; AID 493025, 2011; shares compounds with KCNQ2 inh
KCNQ1 spec – human KCNQ1 channel inhibition, counter-screen for KCNQ2 inhibitor project, cell-based, FluxOR thallium flux; shares compounds with KCNQ2 inh; KCNQ1-expressing cells, FluxOR thallium flux fluorescence; stronger effect = lower value; activity change, negative = inhibition, % at 10 µM; actives 15% (n = 1,000);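 active = activity change at least 3 SD of negative controls below their mean in both duplicate wells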;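 also: CHO cells stably transfected with KCNQ1 and depolarized by potassium stimulus; peak minus minimum fluorescence over baseline after thallium addition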
Target sequence (P51787 whole entry, looked up): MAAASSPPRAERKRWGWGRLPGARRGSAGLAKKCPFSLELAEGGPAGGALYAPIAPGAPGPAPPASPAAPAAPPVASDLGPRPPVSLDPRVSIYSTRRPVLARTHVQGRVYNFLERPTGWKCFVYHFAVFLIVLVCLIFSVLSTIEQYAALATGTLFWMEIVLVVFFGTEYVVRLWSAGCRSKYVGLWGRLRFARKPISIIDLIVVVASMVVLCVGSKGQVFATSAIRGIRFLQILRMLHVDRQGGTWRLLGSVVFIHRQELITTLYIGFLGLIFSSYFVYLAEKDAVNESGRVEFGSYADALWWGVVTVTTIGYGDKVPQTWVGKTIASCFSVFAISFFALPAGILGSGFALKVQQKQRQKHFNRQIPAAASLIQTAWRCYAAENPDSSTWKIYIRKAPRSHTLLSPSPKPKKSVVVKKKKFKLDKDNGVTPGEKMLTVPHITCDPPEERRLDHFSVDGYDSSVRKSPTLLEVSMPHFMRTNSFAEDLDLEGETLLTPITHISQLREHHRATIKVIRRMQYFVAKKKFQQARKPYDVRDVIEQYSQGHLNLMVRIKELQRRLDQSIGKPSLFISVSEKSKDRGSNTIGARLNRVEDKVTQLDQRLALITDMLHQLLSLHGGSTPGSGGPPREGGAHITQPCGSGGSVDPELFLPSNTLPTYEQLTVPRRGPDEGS
CHO Tl ctr – thallium flux change in parental CHO cells, counter-screen for KCNQ2 inhibitor project; stronger effect = lower value; actives 14% (n = 1,000); activity change, % at 10 µM; shares compounds with KCNQ2 inh
KCNQ2 patch conf – rat KCNQ2 channel inhibitors, confirmation, cell-based, automated patch clamp, single concentration; shares compounds with KCNQ2 inh; KCNQ2-expressing cells, automated patch clamp current; AID 588531, 2011; actives 49% (n = 550); calls only at 10 µM
Hits are given with their value; . = inactive; / = not tested or not shown; + = active, no number. Unless noted, no rule for the calls is given here.

SMILES	KCNQ2 pot	KCNQ2 inh	KCNQ2 inh conf	KCNQ1 spec	CHO Tl ctr	KCNQ2 patch conf
CCC(C)Sc1cccc(-c2nc3cc(C)ccn3c2NCc2ccccc2)c1 (stereo not drawn)	.	-6.7	.	.	.	/
Cc1ccc(CNC(=O)CC2(CC3=NS(=O)(=O)c4ccccc4N3)CCCC2)cc1	.	.	/	/	/	/
CCN(CC)S(=O)(=O)c1ccc(N2CCOCC2)c(NC(=O)COc2ccccc2)c1	.	-6.8	-31%	.	.	+
CCOc1c([N+](=O)[O-])cc2c(C)c(C(=O)N3CCN(C)CC3)oc2c1OCC	.	.	/	/	/	/
CSc1nnc(SCC#N)s1	/	.	/	/	/	/
CCCN(C(=O)COC(=O)Cn1c(=O)oc2ccccc21)c1c(N)n(Cc2ccccc2)c(=O)[nH]c1=O	.	.	/	/	/	/
Cc1ccc(C(O)(c2ccccc2)c2ccccc2C(C)N(C)C)c(C)c1 (stereo not drawn)	.	-8.95	-31.0%	.	.	+
COc1ccc(NC(=O)CC(C)NCCCN2CCCC2=O)cc1 (stereo not drawn)	.	.	/	/	/	/
Cc1cc(C(=O)NNc2ccc(C(C)C)cc2)n(C(C)(C)C)n1	.	.	/	/	/	/
Cc1ccc(NC(=O)c2ccccn2)c(Br)c1	/	.	/	/	/	/
Cc1cc(CN(C)C)c(O)c(C2(C)CCCCC2)c1	.	-9.08	.	.	.	/
CCn1nc(NC(=O)Cc2ccc(OC)cc2)c2cc3cc(C)ccc3nc21	.	.	/	/	/	/
COC(=O)c1sc(NC(=S)NC(=O)c2ccc(F)cc2)nc1C	.	.	/	/	/	/
CCN1CCSc2ccc(C(=O)NCc3ccccc3C)cc21	/	.	/	/	/	/
CC(=O)Cn1nnc2sc(-c3ccccc3)cc2c1=O	.	.	/	/	/	/
CSCCC(NC(=O)c1ccc(Cl)cc1)C(=O)OCC(=O)Nc1cc(Cl)ccc1C (stereo not drawn)	.	-6.8	-26%	.	.	+
COC(=O)c1c(C(=O)OC)c(-c2cccc(F)c2)n2c1CS(=O)C2 (stereo not drawn)	.	.	/	/	/	/
CCN1CCN(c2cc(N3CCc4ccccc4C3)c(F)cc2[N+](=O)[O-])CC1	.	-6.94	-29.0%	.	.	/
Cc1ccccc1CSCCNC(=O)COc1ccc(Cl)cc1	.	-8.6	.	.	.	/
O=C(COc1ccc([N+](=O)[O-])cc1)Nc1nnc(-c2cccnc2)s1	/	.	/	/	/	/
CCOC(=O)CSc1nnc(CNC(=O)c2ccc([N+](=O)[O-])cc2)n1C	/	.	/	/	/	/
CC(NC(=O)c1ccc(Br)cc1)c1ccccc1 (stereo not drawn)	.	.	/	/	/	/
O=C(COC(=O)/C(=C/c1cccs1)c1cccs1)NC(c1ccccc1)c1ccccc1	.	-8.64	.	.	.	/
CCN(CC(=O)NC1CCS(=O)(=O)C1)S(=O)(=O)c1cc(C)ccc1C (stereo not drawn)	.	.	/	/	/	/
CN1C(C(=O)c2ccccc2)=C(N)c2ccccc2S1(=O)=O	/	.	/	/	/	/
SMILES	KCNQ2 pot	KCNQ2 inh	KCNQ2 inh conf	KCNQ1 spec	CHO Tl ctr	KCNQ2 patch conf
CCC(=O)c1ccc(OC(=O)Cc2ccc(OC)cc2)cc1	.	.	/	/	/	/
O=C(NCCc1ccccc1)c1oc2ccccc2c1COc1ccccc1	.	-9	-24%	.	.	.
O=C(NCCC(=O)N(CCc1ccccc1)Cc1ccccc1)c1ccc(Br)cc1	.	-9.2	-18%	.	.	.
C[C@@H]1CC=C[C@H]2[C@H]1C(=O)N(Cc1ccccc1)[C@H]2c1ccoc1	/	.	/	/	/	/
CCc1cc(C(=O)NCC(c2cccs2)N2CCOCC2)sc1C (stereo not drawn)	/	.	/	/	/	/
COc1ccccc1-n1nnnc1SCC(=O)N1CCCC1=O	.	.	/	/	/	/
CS(=O)(=O)N(Cc1ccco1)CC(O)Cn1c2ccccc2c2ccccc21 (stereo not drawn)	.	-8.2	-26%	.	.	+
O=C(NCc1cccnc1)c1ccc(Br)o1	.	.	/	/	/	/
COc1ccc(-c2cn(CCC(=O)NCc3ccc(C)cc3)c(CCN)n2)cc1	.	.	/	/	/	/
CCCNC(=O)c1ccc(C)c(NC(=O)C2=C(C)OCCS2)c1	.	.	/	/	/	/
CCc1cc(/C(Cc2csc(C)n2)=N/O)c(O)cc1O	.	-7.7	-38%	-34%	-28%	+
Cc1ccc(NC(=O)CSc2nnc(Cc3csc(C)n3)o2)c(C)c1	.	.	/	/	/	/
COc1cccc(-c2cc(C(=O)Nc3ccccc3)c3ccccc3n2)c1	.	-9.1	.	.	.	/

Source: PubChem (Johns Hopkins Ion Channel Center)
